An excerpt weighted towards active compounds, which were near 3.3% of everything screened.
ERb coact inh = ER-beta (human) coactivator binding inhibition. Q92731. TR-FRET ER-beta LBD / SRC1-Cy5 peptide binding; receptor agonist-loaded with 1 µM estradiol. inhibition, % at 25.6 µM. hit rate 1.3% among 86,000. AID 633;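 active = compounds whose percent inhibition of the receptor-coactivator binding signal exceeds about 50% in the single-dose screen, limit read from the data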;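 also: 0% = receptor plus peptide wells without compound and 100% = peptide-only wells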
ERa SRC1 inh = ER-alpha (human) coactivator binding inhibition. P03372. TR-FRET ER-alpha LBD / SRC-1 peptide, estradiol-bound. inhibition, % at 25.6 µM. hit rate 1.7% among 86,000. AID 629; in the data active = inhibition above about 50%;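 also: 0% = receptor plus peptide control and 100% = peptide only without receptor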
Smad3 FoxH1 inh = Smad3 (human) transcription factor binding inhibition; P84022; TR-FRET Smad3/Dy647-FoxH1 peptide binding, europium anti-His; inhibition, % at 25 µM; hit rate 0.29% among 88,000; AID 630;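 active = compounds that reduce the energy-transfer binding signal between the protein and its labelled peptide by more than half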;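 also: 0% = Smad3 plus labelled peptide maximal FRET and 100% = peptide-only background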
FAK inh = blocks human focal adhesion kinase activity | Q05397 | inhibition, %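 (tested at 7 µM)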 | hit rate 0.84% among 97,000 | biochemical FAK kinase activity assay; in the data active = inhibition above about 19%;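 also: 0% = DMSO and 100% = reference compound high control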
ERa SRC1 pot = ER-alpha (human) coactivator binding potentiation | P03372 | TR-FRET ERalpha-LBD/SRC-Cy5 coactivator binding, 2 h; 100 = basal binding, no effect | coactivator binding (% of control), % at 25.6 µM | hit rate 1.3% among 86,000; in the data active = activity above about 200%;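 also: binding measured in presence of low estradiol as agonist stimulus; 0% = peptide alone without receptor and 100% = receptor with peptide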
An asterisk follows results filed as active; · = no result given; [ ] = dose if it differs, or a comment.

SMILES	ERb coact inh	ERa SRC1 inh	Smad3 FoxH1 inh	FAK inh	ERa SRC1 pot
CSc1cccc(NC(=O)CN(c2cc(C)ccc2C)S(C)(=O)=O)c1	4	10	-5	3	87
Cc1nc2ccc3nc(NC(=O)c4ccco4)sc3c2s1	50*[fluorescence artefact?]	44	36	11	183
O=C(NCCN1CCCCCC1)C1CCC(CNS(=O)(=O)c2cccc3cccnc23)CC1 (stereo not given)	33	60*[fluorescence artefact?]	10	5	75
Cc1ccc(C)c(Cn2c(=O)n(-c3ccc(CC(=O)NCc4ccco4)cc3)c(=O)c3sccc32)c1	55*	80*[fluorescence artefact?]	-71	6	127
CCc1nnc(NC(=O)c2ccc(-c3ccc(Cl)cc3)o2)s1	42	54*[fluorescence artefact?]	-18	7	274*[fluorescence artefact?]
Cc1nnc(SCC(=O)NCc2ccccc2)[nH]c1=O	-26	-2	63*	-3	117
COCCN1CCn2c(nc3cc(NC(=O)c4cccs4)ccc32)C1	43	74*[fluorescence artefact?]	-13	3	17
CN(C)CCNc1ccccn1	·	·	-11	·	·
OC(CN1CCN(c2ccccc2)CC1)Cn1c2ccccc2c2ccccc21 (stereo not given)	0	-1	13	0	270*[fluorescence artefact?]
COC(=O)c1sc(NC(=O)c2cnccn2)c(C(=O)OC)c1C	-2	52*	1	-5	119
Cc1ccc2[nH]c(=O)c(-c3nc4ccccn4c3NCc3ccco3)cc2c1	22	53*	-2	5	115
COc1ccc(-n2nnnc2SCC(=O)Nc2nnn(C)n2)cc1	2	-9	7	-2	120
O=C(O)c1c[nH]c2c(ccc3[nH]cc(C(=O)O)c(=O)c32)c1=O	·	·	93*	·	·
CCN(CC)c1ccc(-c2c(C#N)c(N)nc(OC)c2C#N)cc1	26	21	8	-12	213*[fluorescence artefact?]
Cc1ccc(S(=O)(=O)N2CCN(C(=O)CSc3ncc(C(F)(F)F)cc3Cl)CC2)cc1	1	69*	-22	2	94
CCOc1cc(-n2cnnn2)c(OCC)cc1NC(=O)c1cc2ccc(N(CC)CC)cc2oc1=O	53*[fluorescence artefact?]	84*[fluorescence artefact?]	5	-5	191
CC(C)CCNC(=O)COc1ccc2c3c(c(=O)oc2c1)CCC3	29	48	16	7	352*
N=C1CCC[C@H]1C(=S)SCCC(N)=O	·	·	9	·	·
CCOC(=O)CN1C(=O)CSc2ccccc21	·	·	·	1	·
O=c1[nH]cc(CS(=O)(=O)Cc2c[nH]c(=O)[nH]c2=O)c(=O)[nH]1	·	·	14	·	·
CCOc1ccccc1-c1nc(C(N)=O)c2[nH]c(=O)n(-c3ccc(F)cc3)c2n1	4	10	-4	-9	126
COc1ccc(-c2nc(Cn3c(SCc4ccc(C)cc4)nc4ccncc43)c(C)o2)cc1OC	36	42	3	-5	217*
C[C@H](NS(=O)(=O)c1ccccc1F)C(=O)OCC(=O)N1CCc2ccccc21	-8	-7	3	-2	144
Cc1ccccc1NC(=O)CN1C(=O)S/C(=C\c2cccn2-c2cccc(C(=O)O)c2)C1=O	·	·	·	-3	·
S=C(Nc1ccc2cn[nH]c2c1)Nc1ccc2cn[nH]c2c1	·	·	45	·	·
SMILES	ERb coact inh	ERa SRC1 inh	Smad3 FoxH1 inh	FAK inh	ERa SRC1 pot
CCOC(=O)c1cccnc1SC(CC)C(=O)NCc1ccco1 (stereo not given)	-9	-1	4	-2	123
CC(C)c1ccc(O)c(O)c(=O)c1 (tested in a mixture with another compound)	·	·	16	·	·
O=C(Cn1nnc(-c2ccccc2NC(=O)c2ccccc2F)n1)NCc1ccco1	14	29	-3	-5	136
O=C(c1cc2nc(-c3ccco3)cc(C(F)(F)F)n2n1)N1CCCc2ccccc21	15	14	-2	·	101
CN=c1scc(C)n1/N=C/c1ccc(O)c(O)c1O	100*[fluorescence artefact?]	97*[fluorescence artefact?]	20	1	17
C[C@]12CC[C@@H]3c4ccc(O)cc4C(=O)C[C@H]3[C@@H]1CC[C@@H]2O	1	3	5	·	705*
CCOC(=O)C1=c2/c(=C/c3ccccc3OC)c(N)c(C#N)n2C(=O)C(c2ccccc2OC)S1 (stereo not given)	52*	63*	2	-1	129
O=C(O)C1C2C=CC3(CN(Cc4ccco4)C(=O)C13)O2 (stereo not given)	-1	98*[fluorescence artefact?]	1	0	111
CCOc1cc(N2CCOCC2)c(OCC)cc1NC(=O)c1cc(-c2ccco2)nc2ccccc12	39	75*	13	·	120
O=C(CCCN1C(=O)c2ccccc2C1=O)Nc1c(C(=O)C2CC2)oc2ccccc12	-2	2	-8	-3	111
O=C(O)c1cc(N=Nc2ccc([N+](=O)[O-])cc2)ccc1O	·	·	8	·	·
Fc1ccc(CSc2nnc(Cc3sc(-c4ccccc4)nc3-c3ccccc3)o2)cc1	-9	-20	-5	-1	274*[fluorescence artefact?]
Nc1ccc2nc(-c3ccccc3)[nH]c2c1	25	82*[fluorescence artefact?]	-6	0	80
Cc1cc(C(N)=O)c2cc(Br)ccc2n1	6	44	6	2	115
